Screening results deposited in PubChem by National Center for Advancing Translational Sciences (NCATS).
A549 tox-1: A549 cytotoxicity, counter-screen for Nrf2 inhibitors. Potency, µM (top dose mostly 46 µM), inactives show top-dose activity change, negative = cytotoxicity, most hits filed as inhibitors. AID 504648. A549 ARE-Fluc cells, CellTiter-Fluor viability, 18-24 h. 0.16% of 390,000 active; note: % is set by controls: 0 for no effect and ±100 for the full control effect
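A549 ARE_Fluc cells in 5% FBS OPTI-MEM were exposed to compounds in concentration-response for 18-24 h at 37 deg C. Viability was read by CellTiter-Fluor fluorescence (Ex 405/Em 525) after 30 min, before the luciferase read.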
Nrf2 block: inhibitors of Nrf2 signaling. A549 ARE-Fluc reporter, luciferase luminescence, 18-24 h. Potency, µM (top dose mostly 46 µM), inactives show at the top dose activity change, negative = inhibition, hits mostly inhibitors. 2.1% of 360,000 active; note: % is set by controls: 0 for no effect and ±100 for the full control effect; nearly all actives have a fitted effect of over 60% in size
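Reporter: ARE-Fluc in A549. Exposure: 18-24 h, 37 °C, 5% CO2, 5% FBS OPTI-MEM. Readouts: fluorescent cytotoxicity (CellTiter-Fluor), then luminescent Nrf2 signal after BugLite.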
Nrf2 ARE act: activators of Nrf2 (ARE) signaling; AREc32 ARE-luciferase reporter (MCF7-derived line), luminescence, 24 h; Potency, µM (highest dose often 46.1 µM), inactives show at the top dose activation, most hits filed as activators; 0.31% of 410,000 active; note: % of control where 0% means no effect; nearly all actives have a fitted effect of over 65% in size
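Luciferase luminescence (Steady-Glo, 30 min at room temperature) served as the read-out of ARE activation in AREc32 cells treated with compounds for 24 hr at 37 deg C.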
Pin1 inhibitor: inhibitors of human Pin1; Q13526; Pin1 FP peptide displacement, HiFluor488, 10 min; Potency, µM (highest dose often 115 µM), inactives show at the top dose activity, negative = inhibition, hits mostly inhibitors; 0.009% of 390,000 active; AID 504891; active = well fitted inhibition curve with a large enough effect in the polarisation, with a control signal flat, not every such curve was filed as active; inconclusive = small, poorly fitted or top-dose-only effect, or effect the other way, or a change in a side signal; inactive = no such curve, though single readings can be large or run the other way; the % refers to the polarisation; note: % is set by controls: 0 for no effect and ±100 for the full control effect
Target sequence (Q13526 whole entry, looked up): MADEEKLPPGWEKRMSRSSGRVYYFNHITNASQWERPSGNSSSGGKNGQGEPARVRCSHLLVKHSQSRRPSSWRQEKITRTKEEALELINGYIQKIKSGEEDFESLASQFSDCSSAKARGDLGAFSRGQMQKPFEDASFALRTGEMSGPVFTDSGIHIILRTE
FLuc counter 3: blocks purified firefly luciferase in Nrf2 counterscreen; AID 720522; shares compounds with Nrf2 block; Potency, µM (titrated, usually from 57.5 µM), without a hit: top-dose activity change, negative = inhibition, actives largely listed as inhibitors; 4% of 1,400 active; purified firefly luciferase, luminescence inhibition; note: % is set by controls: 0 for no effect and ±100 for the full control effect; nearly all actives have a fitted effect of over 65% in size
Target sequence (P08659 whole entry, looked up): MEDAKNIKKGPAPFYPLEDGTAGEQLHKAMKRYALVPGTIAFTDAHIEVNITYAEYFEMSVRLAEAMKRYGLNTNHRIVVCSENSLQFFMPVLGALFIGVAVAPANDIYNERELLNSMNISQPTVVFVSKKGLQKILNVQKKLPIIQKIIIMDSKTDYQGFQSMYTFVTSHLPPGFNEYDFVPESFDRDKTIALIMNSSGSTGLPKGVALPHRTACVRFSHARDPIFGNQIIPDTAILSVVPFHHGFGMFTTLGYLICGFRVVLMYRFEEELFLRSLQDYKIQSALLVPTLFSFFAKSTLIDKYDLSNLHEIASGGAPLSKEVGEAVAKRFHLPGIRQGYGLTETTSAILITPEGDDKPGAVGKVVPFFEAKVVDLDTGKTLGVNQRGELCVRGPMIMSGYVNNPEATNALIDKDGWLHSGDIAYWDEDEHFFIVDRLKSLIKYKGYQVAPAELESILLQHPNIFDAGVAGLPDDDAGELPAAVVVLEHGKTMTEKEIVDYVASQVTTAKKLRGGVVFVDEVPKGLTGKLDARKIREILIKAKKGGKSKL
A549 tox-2: toxic to A549 ARE-Fluc cells in Nrf2 counterscreen; shares compounds with Nrf2 block; A549 ARE-Fluc cells, cytotoxicity counterscreen; Potency, µM (series often up to 46.1 µM), inactives show at the highest dose activity change, negative = cytotoxicity, actives largely listed as inhibitors; 2% of 1,400 active; AID 720523;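 note: cells exposed to compounds for 18 to 24 hours; % is set by controls: 0 for no effect and ±100 for the full control effect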
ARE-Fluc inh: confirmation of Nrf2 inhibitors in A549 ARE reporter cells; A549 ARE-firefly luciferase reporter, luminescence; Potency, µM (titrated, usually from 46.1 µM), for inactives: top-dose activity change, negative = inhibition, most hits filed as inhibitors; 74% of 1,400 active; shares compounds with Nrf2 block; note: % is set by controls: 0 for no effect and ±100 for the full control effect; nearly all actives have a fitted effect of over 65% in size
Starred values were filed as active, the others as inactive; ? = inconclusive; . = not tested or not shown; [ ] = another dose, or the depositor's remark. Hits are enriched below; roughly 2.2% of the tested compounds scored in any of these assays. Unless noted, calls come from the whole dose curve; as a rule, active = well fitted curve in the direction sought with a large enough effect; inconclusive = small, poorly fitted or top-dose-only effect, or another doubt; inactive = no such curve, though single readings can be large; an effect the other way counts as inactive or inconclusive. Potency is the fitted concentration of half-maximal effect.

SMILES	A549 tox-1	Nrf2 block	Nrf2 ARE act	Pin1 inhibitor	FLuc counter 3	A549 tox-2	ARE-Fluc inh
CCC1CCCCN1C(=O)c1cc(COc2ccc3ncccc3c2)on1 (stereo not drawn)	?	2.1µM*	3%	6%	0%	-7%	.
CCOC(=O)c1c(NC(=O)/C=C/C(=O)O)sc(C)c1-c1ccc(C)c(C)c1	0%	-15%	?	-16%	.	.	.
Nc1ncnc2oc(-c3ccoc3)c(-c3ccco3)c12	-1%	?	.	.	.	.	.
Cc1cccc(Cl)c1NC(=O)N1CCCN(c2nc3ccc(Cl)cc3s2)CC1	?	9.2µM*	7%	?	-16%	-30%	9.2µM*
Cc1ccc(CNC(=O)c2ccc3c(c2)N(Cc2cccc(C)c2)C(=O)CS3)cc1	0%	10%[9.27 µM]	0%	11%	.	.	.
COc1ccc(OC)c(C2=Nn3c(nnc3-c3cccc(OC)c3OC)SC2)c1	1%	3%	.	-3%	.	.	.
Cc1ccc(C(=O)Nc2ccc(Br)c(C(F)(F)F)c2)cc1	.	1.6µM*	2%	0%	6.7µM*	-25%	.
COc1ccc(C(=O)/C=C/C(=O)N(CC(=O)NC2CCCCC2)Cc2ccccc2)c(O)c1	?	-27%	3%	11%	.	.	.
CCOCCOC(=O)c1[nH]c2c(c1C)C(=O)CC(c1ccccc1)C2 (stereo not drawn)	-13%	?	1%	1%	.	.	.
COc1ccc(NC(=S)NC(=O)c2ccccc2)cn1	0%	?	3%	-4%	.	.	.
CCOc1ccc(S(=O)(=O)Nc2cnc3ccccc3c2)cc1	-11%	4.1µM*	0%	-1%	0%	0%	6.5µM*
COc1cccc(-c2nnc3n2N=C(C(C)(C)C)CS3)c1	-27%	7.3µM*	-1%	?	-2%	?	.
CCCC[C@H]1C2=C3[C@@H](CC(C(=O)OC)=C[C@@H](C(=O)OC)[C@H]3C(C)(C)C2=O)n2c(=O)n(C)c(=O)n21	1%	18%	.	-9%	.	.	.
CCOC(=O)c1ccc(N2C(=O)c3[nH]nc(-c4ccc(OC)cc4)c3C2c2cccc(O)c2)cc1 (stereo not drawn)	-28%	?	-4%	35%	.	.	.
Cc1ccccc1NC1=C(Cl)C(=O)OC1OC(=O)c1ccccc1C (stereo not drawn)	?	1.6µM*	?	-6%	-4%	-2%	?
Cc1ccc(C(=O)n2nc(-c3cccnc3)nc2N)cc1	-18%	1.3µM*	-3%	7%	-1%	6%	4.6µM*
O=C(COc1ccccc1Cl)NCCNC(=O)c1cccnc1	4%	-10%	0%	-6%	.	.	.
COc1ccc(C2c3c(N)nc(CCCc4ccccc4)nc3Oc3ccc4ccccc4c32)cc1OC (stereo not drawn)	-11%	-9%	.	20%	.	.	.
COc1ccc(-c2csc(NC(=O)c3ccccc3NS(=O)(=O)c3ccc(F)c(F)c3)n2)cc1	?	2.9µM*	14%	.	?	?	4.1µM*
Cn1nnnc1Sc1ncnc2scc(-c3ccc4ccccc4c3)c12	?	5%	.	29%	.	.	.
CCCc1cc(-c2ccc(O)c(OCC)c2)c(C#N)c(N)n1	-9%	4%	5%	?	.	.	.
Cc1ccc(C2CC(=O)n3nc(-c4ccc(F)cc4)nc3S2)cc1 (stereo not drawn)	-3%	3%	0%	-4%	.	.	.
O=C(COC(=O)c1nc(Cl)ccc1Cl)c1ccc[nH]1	-6%	4%	0%	-1%	.	.	.
C=CC[n+]1c(/C=C2\C=Cc3cc(C)ccc3N2CC)ccc2ccccc21	?	4.6µM*	-1%	40%	-27%	15µM*	2.3µM*
CCn1cnc2c(Nc3ccc(CCC(=O)N=C(N)N)cc3)nc(C#N)nc21	-5%	9%	.	7%	.	.	.
SMILES	A549 tox-1	Nrf2 block	Nrf2 ARE act	Pin1 inhibitor	FLuc counter 3	A549 tox-2	ARE-Fluc inh
CN(C)c1ccc(CNc2ncnc3sccc23)cc1	-5%	4.6µM*	7%	0%	-3%	-27%	12µM*
CC(=O)OCC(=O)C1(O)CCC2C3CCC4=CC(=O)CCC4(C)C3(F)C(O)CC21C (stereo not drawn)	-11%	0.037µM*	0%	3%	3%	-5%	0.021µM*
c1ccc(Cn2nnnc2C(c2ccccc2)N2CCN(Cc3ccncc3)CC2)cc1 (stereo not drawn)	1%	5%	.	0%	.	.	.
O=C(CCS(=O)(=O)c1ccccc1)Nc1nnc(C(F)(F)F)s1	?	-24%	?	-4%	.	.	.
CCOC(=O)c1ccc(NC(=O)c2c(NCc3cccs3)sc3c2CCCCC3)cc1	1%	.	18%	?	.	.	.
S=C(NCc1ccccc1)N1CCN(c2cccc(Cl)c2)CC1	3%	?	0%	0%	.	.	.
COc1ccc(-c2ccc3ncnc(NCc4cccs4)c3c2)cc1	21%	0%	.	3%	.	.	.
CCCCCCCn1c2c(c(=N)c3c1CCC3)CCCC2	?	0.52µM*	9%	-1%	2%	-27%	1.8µM*
CN1CCc2c(OCC(=O)N3CCCc4ccccc43)cccc2C1=O	?	9.2µM*	3%	-2%	3%	1%	?
O=C(NCc1cccs1)c1nc2c(nnn2Cc2ccccc2Cl)c(=O)[nH]1	?	5.8µM*	-1%	-12%	?	?	2.1µM*
CC12CC(c3ccccc3O1)N(C(=O)c1ccco1)C(=S)N2c1ccccc1 (stereo not drawn)	?	8.2µM*	0%	28%	2%	-14%	-16%
CCCCn1c2c(c(=N)c3c1CCC3)CCC2	-14%	2.6µM*	-1%	-20%	-1%	-11%	6.5µM*
CCOC(=O)c1cccc(NC(=O)c2cc3cc4ccc(C)cc4nc3s2)c1	4%	?	-1%	16%	.	.	.
O=c1c2cnn(-c3ccccc3)c2nc(-c2ccco2)n1-c1ccccc1	-21%	9.2µM*	3%	17%	-22%	-12%	18µM*
CN(C)S(=O)(=O)c1ccc(Nc2nc(C3CC3)nc3c2nnn3Cc2ccccc2Cl)cc1	-24%	5.8µM*	6%	96%	2%	-24%	4.1µM*
CC(=O)Nc1ccccc1OCC(=O)c1cc(C)n(Cc2cccs2)c1C	?	0.41µM*	3%	-2%	15µM*	-4%	-24%
